According to ChEMBL document CHEMBL1157539, “Thousands of chemical starting points for antimalarial lead identification” (Nature, 2010):

How the values were obtained:
Type in all cases: functional
Plasmodium falciparum [1] = test: GSK_TCMDC: Inhibition of Plasmodium falciparum 3D7 in whole red blood cells, using parasite LDH activity as an index of growth. Test compounds present at 2uM
Plasmodium falciparum [2] = test: GSK_TCMDC: Inhibition of Plasmodium falciparum Dd2 in whole red blood cells, using parasite LDH activity as an index of growth. Test compounds present at 2uM
HepG2 = test: GSK_TCMDC: Percent inhibition of human HepG2 cell line. Test compounds present at 10uM.

SMILES	Inhibition (Plasmodium falciparum [1]) [%]	Inhibition (Plasmodium falciparum [2]) [%]	Inhibition (HepG2) [%]
CS(=O)(=O)CCNc1cc(N2CCc3ncnc(Nc4ccc(OCc5cccc(F)c5)c(Cl)c4)c3C2)ncn1	96	50	0
COc1ccc(C(=O)CCC(=O)N(Cc2ccc(-c3ccc(CNCCc4ccc(S(C)(=O)=O)cc4)cn3)cc2)C2CCN(Cc3ccccc3)CC2)cc1F.O=C(O)C(F)(F)F	99	72	20
O=C(CCc1c[nH]cn1)Nc1cccc(-c2ccc(-c3nc4cc(F)ccc4[nH]3)cc2)c1	100	79	18
NC(=O)C1CCN(Cc2cccc(-c3ccc(-c4nc5cc(C(F)(F)F)ccc5[nH]4)cc3)c2)CC1.O=C(O)C(F)(F)F	100	94	7
Cc1cc(NCc2ccccc2)nc2cc(O)ccc12	98	80	0
Oc1cccc(-c2nc3cc(C4=NC5CCCCC5N4)ccc3[nH]2)c1 (stereo not drawn)	94	99	3
COc1ccc(CN2CCCC(Nc3ccc(F)c(F)c3)C2)c(O)c1 (stereo not drawn)	95	83	14
COc1ccc(CCNCCCCCCNCCc2ccccc2Cl)cc1OC.Cl	96	3	13
CCc1c[nH]c2c(N3CCCC3=O)cc(C(=O)N[C@@H](Cc3ccccc3)[C@H](O)CNC(C)(C)CCCC(C)C)cc12.O=CO	96	97	22
COc1ccc2c(NN=Cc3ccc(N(C)C)cc3)ccnc2c1	100	100	12
COc1cc(Cc2cnc(N)nc2N)cc(OC)c1OCCCCCN1C(=O)c2ccccc2C1=O	97	4	5
Cc1ccc(F)c(OCC2CCN(c3ccc(C(=O)NC4CC4)cn3)CC2)c1	94	95	4
CCCCCCC(C)c1cc(O)c2c(c1)OC(C)(C)C=C2c1ccncc1 (stereo not drawn)	98	29	0
Cc1cc(NC(=O)NCCN2CCC(NC(=O)c3ccc(C(F)(F)F)cc3)CC2)c2ccccc2n1.O=C(O)C(F)(F)F	98	75	3
CCc1nc2c(cnn2CC)c(NC2CCOCC2)c1CNC(=O)N1CCOCC1	98	48	0
COc1ccc(Cl)cc1NC(=O)C(C)N1CCN(S(=O)(=O)c2ccccc2F)CC1 (stereo not drawn)	93	66	5

SMILES	Inhibition (Plasmodium falciparum [1]) [%]	Inhibition (Plasmodium falciparum [2]) [%]	Inhibition (HepG2) [%]
COc1ccc(C2CC(c3cccs3)=NN2C(=O)CNc2ccccc2F)cc1OC (stereo not drawn)	87	45	11
FC(F)(F)c1ccc2[nH]c(-c3ccc(-c4ccc(CN5CCN(c6ccncc6)CC5)cc4)s3)nc2c1.O=C(O)C(F)(F)F	100	50	97
Cc1cc(NCCc2ccccc2)nc(NC(=N)Nc2cccc(Cl)c2)n1	100	100	24
CCC[C@@H]1CCN[C@H]([C@H](O)c2ccnc3ccc(OC)cc23)C1.Cl	99	69	0
O=C(/C=C/c1ccc(Cl)c(Cl)c1)NCCCCCN1CCC(c2n[nH]c(-c3ccccc3)c2Br)CC1	95	23	100
CCC(C(=O)Nc1cc(=O)[nH]c2nc(-c3ccco3)nn12)c1ccccc1 (stereo not drawn)	87	68	2
O=C(Nc1ccc(F)cc1)c1nc2ccccc2nc1Cl	80	62	44
CCCNC(=O)Nc1ccc(N(C)c2ccnc(NC3CC3)n2)cc1	100	88	28
O=C(Nc1cccc(Cl)c1)N(CCCn1ccnc1)Cc1csc(-c2ccc(CNCc3ccccc3)cc2)n1.O=C(O)C(F)(F)F	100	45	11
CCOC(=O)c1nc(-c2ccc(-c3ccccc3)cc2)[nH]c1N.Cl	98	2	0
Cc1cc2nc(-c3ccc(C(=O)NCc4ccc(C(C)(C)C)cc4)cc3)[nH]c2cc1C	100	59	3
COc1ccc(C(=O)N[C@@H](CC(C)C)C(=O)N[C@H](/C=N/NC(=O)c2ccccc2)CCc2ccccc2)cc1OCCN1CCOCC1	96	86	2
COc1ccc(-c2cc(C(=O)N[C@@H](CC3CCCCC3)C(=O)NCCN3CCCC3)ccc2O)cc1	90	12	12
Cl.N=C(N)NN=Cc1ccc2c(c1)Cc1ccccc1-2	100	81	72
O=C(Nc1ccc(-c2cccc(-c3nc4cc(C(F)(F)F)ccc4[nH]3)c2)cc1)c1csnn1	98	25	42
